Molecules are shown by their SMILES. About 79,000 compounds went through this panel and 15% of them were active in at least one assay; those are over-represented in the sample as a whole. Unmarked numbers belong to inactive results. Active and inactive are the calls of the source. Cut-off read from the data, not from the text of the source: active = growth inhibition above about 70%; inactive = the rest.

The test can be described thus: NCI Yeast Anticancer Drug Screen. Data for the sgs1 mgt1 strain (AID 161).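 Note: 0% = growth of cultures given vehicle only.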 Particulars: S. cerevisiae sgs1 mgt1 strain, hits give high values. How it is done: Growth inhibition of yeast strains with defined genetic alterations is measured as a screen for potential anti-cancer activity. Selected strains with alterations in DNA damage repair or cell cycle control were exposed to compounds and growth inhibition was measured relative to vehicle treated controls. The strain used in this assay is sgs1 mgt1

Where [1] appears, read: at 5.0 µM (retest, dose inferred, filed as 0.5).
Where [2] appears, read: at 50.0 µM (retest, dose inferred, filed as 5.0).

Take `N#CCCC1C(C#N)C2(Cl)CC1(Cl)C(Cl)=C2Cl` (configuration not stated): the growth inhibition by setting is: under setting [1], -18%; under setting [2], 4%; (at 50.0 µM) 91.5% (active).

In the case of `O=NC1c2cccc3cccc(c23)C1N=O` (configuration not stated), the growth inhibition is 30% under setting [1], 97% (active) under setting [2] and 97.3% (active) (at 50.0 µM).

Regarding `Cc1ccc(NC(=O)CCC(=O)C(C)C(=O)c2ccccc2)c(C)c1` (configuration not stated), the growth inhibition is 5% under setting [1], 9% under setting [2] and 11.1% (at 50.0 µM).

Consider `O=C1C2=C(c3ccccc31)C(c1ccccc1)N1C(=O)CSC1=N2` (configuration not stated), for which the growth inhibition by setting is: under setting [1], 11%; under setting [2], 44%; (at 50.0 µM) 59.6%.

In the case of `Nc1cccc(-c2cc[cH-]c2)c1.[Fe+2].c1cc[cH-]c1`, the growth inhibition under setting [1] is -9%, the growth inhibition under setting [2] was 7% and the growth inhibition (at 50.0 µM) is 31.4%.

On to `NC(N)=NS(=O)(=O)c1ccc(Nc2c3ccccc3nc3c(C(=O)NC(CO)(CO)CO)cccc23)cc1`, for which the growth inhibition is 8% under setting [1], -3% under setting [2] and -20.5% (at 50.0 µM).

Regarding `CC1(C)CC(=O)C(C=NC(=S)C(N)=S)=C(O)C1`, the growth inhibition is, setting by setting: under setting [1], -2%; under setting [2], 8%; (at 50.0 µM) 35.5%.

On to `O=C1c2ccccc2-c2cc3ccccc3c(=O)n21`, for which the growth inhibition by setting is: under setting [1], 9%; under setting [2], 46%; (at 50.0 µM) 81% (active).

As for `CC1=NN(C(=O)CC(=O)NC(=O)/C=C\c2ccccc2)C(=O)C1N=Nc1ccc([N+](=O)[O-])cc1` (configuration not stated), the growth inhibition is -1% under setting [1], 54% under setting [2] and 65.3% (at 50.0 µM).

On to `CCc1c(Cl)c(C)c(Cl)c(O)c1Cl`, for which the growth inhibition is, setting by setting: under setting [1], -16%; under setting [2], 97% (active); (at 50.0 µM) 93.8% (active).

For the molecule `O=[N+]([O-])c1cccc2nc3ccccc3c(NCCCN3CCCCC3)c12`, the growth inhibition under setting [1] was 92% (active), the growth inhibition under setting [2] is 98% (active) and the growth inhibition (at 50.0 µM) is 97% (active).

Turning to `COc1ccc2nc3cccc([N+](=O)[O-])c3c(NCCNCCN(C)C)c2c1`, the growth inhibition under setting [1] is 72% (active), the growth inhibition under setting [2] was 93% (active) and the growth inhibition (at 50.0 µM) is 68.2%.

As to `CCCCCCCCCC(=O)N(CCC)CCC`, the growth inhibition reads like this: under setting [1], -38%; under setting [2], 56%; (at 50.0 µM) 92.9% (active).

Consider `Cc1cc2nc3ccccc3n2c2ccccc12`, for which the growth inhibition is -10% under setting [1], 29% under setting [2] and 66.7% (at 50.0 µM).

(Values after PubChem BioAssay (NCI).)
